Measured values from article PMC7862700, “An all-to-all approach to the identification of sequence-specific readers for epigenetic DNA modifications on cytosine”.

What was measured:
Experiment in all cases: DAPPL (digital affinity profiling via proximity ligation, sequencing); 10 mM Tris-HCl pH 7.5, 50 mM NaCl, 1 mM DTT, 4% glycerol, room temperature, 30 min; GST-TFs on glutathione beads, 16-mer random dsDNA library, 0.1% formaldehyde crosslink after washing; high values mean tight binding
[1] = target: T1, FEV (Homo sapiens, UniProt Q99581 1-238); conditions: protein: recombinant; tags: N-terminal GST; dsDNA, one strand shown
T1 sequence: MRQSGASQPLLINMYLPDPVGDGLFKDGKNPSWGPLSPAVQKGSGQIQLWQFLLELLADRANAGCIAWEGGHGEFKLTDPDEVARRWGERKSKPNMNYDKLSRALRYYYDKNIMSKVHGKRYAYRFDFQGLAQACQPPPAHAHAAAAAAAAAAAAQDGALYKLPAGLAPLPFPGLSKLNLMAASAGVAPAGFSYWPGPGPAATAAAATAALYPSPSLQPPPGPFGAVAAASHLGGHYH
Outline: (§1)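 Human transcription factors carrying a GST fusion were produced in yeast, bound to glutathione beads, tagged with DNA barcodes and pooled together with a tag-only sample. Each pool was held with 200 nmole of a random double-stranded 16-mer DNA library in Tris/NaCl/DTT/glycerol buffer for 30 min at room temperature, then washed, crosslinked in 0.1% formaldehyde, proximity-ligated with BsaI/T4 ligase (1 h, 37 °C), PCR-amplified and sequenced on an Illumina NextSeq500. Binding signal is the read frequency of each hexamer for a given factor divided by its frequency in the tag-only sample.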

[2] = target: ETV5 (Homo sapiens, UniProt P41161 1-510); conditions: protein: recombinant; tags: N-terminal GST; dsDNA, one strand shown
Outline: as §1

[3] = target: HSF1 (Homo sapiens, UniProt Q00613 1-529); conditions: protein: recombinant; tags: N-terminal GST; chain copies: 3; dsDNA, one strand shown
Outline: as §1

[4] = target: T2, SPIC (Homo sapiens, UniProt Q8N5J4 1-248); conditions: protein: recombinant; tags: N-terminal GST; dsDNA, one strand shown
T2 sequence: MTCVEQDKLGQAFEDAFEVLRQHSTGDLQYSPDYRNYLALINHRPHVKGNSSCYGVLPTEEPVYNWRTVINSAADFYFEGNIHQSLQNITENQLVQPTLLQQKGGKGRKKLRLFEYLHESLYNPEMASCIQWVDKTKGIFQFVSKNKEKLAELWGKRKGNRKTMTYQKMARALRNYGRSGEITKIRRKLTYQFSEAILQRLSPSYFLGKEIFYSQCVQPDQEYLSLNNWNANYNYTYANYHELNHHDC
Outline: as §1

[5] = target: ELF4 (Homo sapiens, UniProt Q99607 1-663); conditions: protein: recombinant; tags: N-terminal GST; dsDNA, one strand shown
Outline: as §1

[6] = target: T3, ELK4 (Homo sapiens, UniProt P28324-2 1-405); conditions: protein: recombinant; tags: N-terminal GST; dsDNA, one strand shown
T3 sequence: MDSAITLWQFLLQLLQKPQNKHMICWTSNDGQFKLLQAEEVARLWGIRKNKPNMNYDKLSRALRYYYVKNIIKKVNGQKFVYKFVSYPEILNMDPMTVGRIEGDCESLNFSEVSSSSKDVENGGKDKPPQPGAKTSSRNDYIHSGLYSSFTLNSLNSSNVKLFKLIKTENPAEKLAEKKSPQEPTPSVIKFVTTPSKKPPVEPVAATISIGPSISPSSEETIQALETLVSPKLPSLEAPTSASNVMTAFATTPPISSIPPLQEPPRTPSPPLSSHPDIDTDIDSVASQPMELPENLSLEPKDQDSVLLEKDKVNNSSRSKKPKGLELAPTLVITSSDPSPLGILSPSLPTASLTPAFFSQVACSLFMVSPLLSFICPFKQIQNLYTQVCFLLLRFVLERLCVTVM
Outline: as §1

[7] = target: T4, ETV2 (Homo sapiens, UniProt O00321 1-342); conditions: protein: recombinant; tags: N-terminal GST; dsDNA, one strand shown
T4 sequence: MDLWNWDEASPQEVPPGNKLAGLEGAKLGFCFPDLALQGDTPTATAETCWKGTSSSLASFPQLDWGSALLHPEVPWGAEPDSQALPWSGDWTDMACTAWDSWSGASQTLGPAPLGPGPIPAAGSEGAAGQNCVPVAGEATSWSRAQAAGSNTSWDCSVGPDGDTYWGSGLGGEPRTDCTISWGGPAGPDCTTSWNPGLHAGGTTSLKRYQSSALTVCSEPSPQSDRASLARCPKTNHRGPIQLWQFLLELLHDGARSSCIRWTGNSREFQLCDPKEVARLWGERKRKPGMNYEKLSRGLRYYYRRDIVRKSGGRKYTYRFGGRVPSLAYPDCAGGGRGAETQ
Outline: as §1

[8] = target: T5, ELF3 (Homo sapiens, UniProt P78545 1-371); conditions: protein: recombinant; tags: N-terminal GST; dsDNA, one strand shown
T5 sequence: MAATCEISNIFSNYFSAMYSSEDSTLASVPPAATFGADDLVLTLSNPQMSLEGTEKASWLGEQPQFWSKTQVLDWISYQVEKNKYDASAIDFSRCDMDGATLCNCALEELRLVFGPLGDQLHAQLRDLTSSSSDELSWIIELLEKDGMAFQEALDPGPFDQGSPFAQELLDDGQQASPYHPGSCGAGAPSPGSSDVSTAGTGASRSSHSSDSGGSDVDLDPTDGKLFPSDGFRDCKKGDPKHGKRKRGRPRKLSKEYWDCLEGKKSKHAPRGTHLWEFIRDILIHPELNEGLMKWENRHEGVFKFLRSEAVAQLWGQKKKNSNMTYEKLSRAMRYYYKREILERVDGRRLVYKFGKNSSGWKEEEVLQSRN
Outline: as §1

[9] = target: CRX (Homo sapiens, UniProt O43186 1-299); conditions: protein: recombinant; tags: N-terminal GST; dsDNA, one strand shown
Outline: as §1

[10] = target: ETV1 (Homo sapiens, UniProt P50549 1-477); conditions: protein: recombinant; tags: N-terminal GST; dsDNA, one strand shown
Outline: as §1

ELF4, sequence (Q99607 whole entry): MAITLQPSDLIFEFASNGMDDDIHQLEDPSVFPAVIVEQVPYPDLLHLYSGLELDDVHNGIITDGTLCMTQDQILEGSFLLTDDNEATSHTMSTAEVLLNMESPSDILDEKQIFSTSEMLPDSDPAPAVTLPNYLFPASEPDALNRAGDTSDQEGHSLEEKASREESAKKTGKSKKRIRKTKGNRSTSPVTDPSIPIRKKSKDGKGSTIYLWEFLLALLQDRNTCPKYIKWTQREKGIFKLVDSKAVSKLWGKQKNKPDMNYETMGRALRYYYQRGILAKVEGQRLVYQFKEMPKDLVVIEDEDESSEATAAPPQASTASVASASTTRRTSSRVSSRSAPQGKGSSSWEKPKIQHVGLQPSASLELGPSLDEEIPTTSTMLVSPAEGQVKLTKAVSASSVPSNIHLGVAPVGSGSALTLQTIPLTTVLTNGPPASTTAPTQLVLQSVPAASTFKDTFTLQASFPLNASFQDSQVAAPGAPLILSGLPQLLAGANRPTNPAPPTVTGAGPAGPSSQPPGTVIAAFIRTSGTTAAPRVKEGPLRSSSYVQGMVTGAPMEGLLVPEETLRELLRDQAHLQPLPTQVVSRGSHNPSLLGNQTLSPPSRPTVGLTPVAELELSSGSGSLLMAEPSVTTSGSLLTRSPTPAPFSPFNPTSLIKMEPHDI
ETV1, sequence (P50549 whole entry): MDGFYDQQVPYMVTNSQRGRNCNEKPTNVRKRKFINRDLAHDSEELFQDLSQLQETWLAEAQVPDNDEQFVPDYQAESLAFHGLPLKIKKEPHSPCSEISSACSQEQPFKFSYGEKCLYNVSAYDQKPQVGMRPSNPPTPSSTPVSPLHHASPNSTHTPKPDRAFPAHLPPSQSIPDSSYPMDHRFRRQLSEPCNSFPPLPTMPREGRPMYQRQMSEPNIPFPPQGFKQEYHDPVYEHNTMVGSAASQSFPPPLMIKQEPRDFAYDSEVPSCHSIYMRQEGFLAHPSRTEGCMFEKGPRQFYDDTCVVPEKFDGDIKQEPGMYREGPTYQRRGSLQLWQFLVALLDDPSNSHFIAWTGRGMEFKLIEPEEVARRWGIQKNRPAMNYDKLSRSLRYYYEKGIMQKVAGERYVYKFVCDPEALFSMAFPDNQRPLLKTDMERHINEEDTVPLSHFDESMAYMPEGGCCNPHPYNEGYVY
HSF1, sequence (Q00613 whole entry): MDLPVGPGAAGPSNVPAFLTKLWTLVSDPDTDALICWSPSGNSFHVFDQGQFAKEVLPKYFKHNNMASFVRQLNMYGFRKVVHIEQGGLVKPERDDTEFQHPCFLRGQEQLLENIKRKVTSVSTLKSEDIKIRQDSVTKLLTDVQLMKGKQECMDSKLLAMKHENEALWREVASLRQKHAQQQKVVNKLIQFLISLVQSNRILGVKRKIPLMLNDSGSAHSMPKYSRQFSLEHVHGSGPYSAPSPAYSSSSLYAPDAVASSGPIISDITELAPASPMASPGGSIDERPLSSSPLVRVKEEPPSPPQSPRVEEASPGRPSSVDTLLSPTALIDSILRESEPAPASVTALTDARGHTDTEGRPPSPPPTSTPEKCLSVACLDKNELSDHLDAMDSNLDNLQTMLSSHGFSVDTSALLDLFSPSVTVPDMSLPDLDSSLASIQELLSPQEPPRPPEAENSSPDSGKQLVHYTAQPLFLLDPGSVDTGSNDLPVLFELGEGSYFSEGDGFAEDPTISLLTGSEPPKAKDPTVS
ETV5, sequence (P41161 whole entry): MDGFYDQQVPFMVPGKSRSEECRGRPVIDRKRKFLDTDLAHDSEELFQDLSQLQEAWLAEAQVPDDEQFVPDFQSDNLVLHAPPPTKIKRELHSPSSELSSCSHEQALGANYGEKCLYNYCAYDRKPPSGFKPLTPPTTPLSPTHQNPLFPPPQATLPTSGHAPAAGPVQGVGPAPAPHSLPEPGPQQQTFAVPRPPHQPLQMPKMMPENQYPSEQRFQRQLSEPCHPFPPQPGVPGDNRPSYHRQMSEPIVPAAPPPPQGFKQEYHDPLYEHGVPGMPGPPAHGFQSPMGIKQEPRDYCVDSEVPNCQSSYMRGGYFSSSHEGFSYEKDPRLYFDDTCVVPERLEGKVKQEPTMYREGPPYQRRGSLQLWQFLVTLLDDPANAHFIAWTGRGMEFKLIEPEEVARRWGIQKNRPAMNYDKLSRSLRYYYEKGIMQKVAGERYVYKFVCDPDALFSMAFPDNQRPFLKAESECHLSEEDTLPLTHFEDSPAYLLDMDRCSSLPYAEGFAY
CRX, sequence (O43186 whole entry): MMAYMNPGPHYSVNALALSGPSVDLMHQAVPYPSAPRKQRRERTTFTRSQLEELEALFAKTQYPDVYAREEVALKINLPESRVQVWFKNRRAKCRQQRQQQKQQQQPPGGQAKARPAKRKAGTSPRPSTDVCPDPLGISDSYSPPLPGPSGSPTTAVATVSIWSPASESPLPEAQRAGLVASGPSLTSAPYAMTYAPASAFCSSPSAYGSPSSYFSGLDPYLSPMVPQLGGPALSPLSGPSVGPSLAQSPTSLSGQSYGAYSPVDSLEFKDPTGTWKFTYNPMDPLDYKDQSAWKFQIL

Sequence | binding signal [1] | binding signal [2] | binding signal [3] | binding signal [4] | binding signal [5] | binding signal [6] | binding signal [7] | binding signal [8] | binding signal [9] | binding signal [10]
TCATTC | 1.19 fold enrichment (6-mer frequency, TF over GST control) | 1.19 fold enrichment (6-mer frequency, TF over GST control) | 1.5 fold enrichment (6-mer frequency, TF over GST control) | 1.13 fold enrichment (6-mer frequency, TF over GST control) | 1.26 fold enrichment (6-mer frequency, TF over GST control) | 1.34 fold enrichment (6-mer frequency, TF over GST control) | 1.27 fold enrichment (6-mer frequency, TF over GST control) | 1.2 fold enrichment (6-mer frequency, TF over GST control) | 1.22 fold enrichment (6-mer frequency, TF over GST control) | 1.2 fold enrichment (6-mer frequency, TF over GST control)
AAAAGC | 1.21 fold enrichment (6-mer frequency, TF over GST control) | 1.29 fold enrichment (6-mer frequency, TF over GST control) | 1.3 fold enrichment (6-mer frequency, TF over GST control) | 1.2 fold enrichment (6-mer frequency, TF over GST control) | 1.17 fold enrichment (6-mer frequency, TF over GST control) | 1.3 fold enrichment (6-mer frequency, TF over GST control) | 1.28 fold enrichment (6-mer frequency, TF over GST control) | 1.22 fold enrichment (6-mer frequency, TF over GST control) | 1.43 fold enrichment (6-mer frequency, TF over GST control) | 1.19 fold enrichment (6-mer frequency, TF over GST control)
CATTTA | 1.23 fold enrichment (6-mer frequency, TF over GST control) | 1.22 fold enrichment (6-mer frequency, TF over GST control) | 1.13 fold enrichment (6-mer frequency, TF over GST control) | 1.17 fold enrichment (6-mer frequency, TF over GST control) | 1.14 fold enrichment (6-mer frequency, TF over GST control) | 1.17 fold enrichment (6-mer frequency, TF over GST control) | 1.34 fold enrichment (6-mer frequency, TF over GST control) | 1.2 fold enrichment (6-mer frequency, TF over GST control) | 1.36 fold enrichment (6-mer frequency, TF over GST control) | 1.22 fold enrichment (6-mer frequency, TF over GST control)
TTAGTT | 1.2 fold enrichment (6-mer frequency, TF over GST control) | 1.25 fold enrichment (6-mer frequency, TF over GST control) | 1.68 fold enrichment (6-mer frequency, TF over GST control) | 1.28 fold enrichment (6-mer frequency, TF over GST control) | 1.37 fold enrichment (6-mer frequency, TF over GST control) | 1.32 fold enrichment (6-mer frequency, TF over GST control) | 1.37 fold enrichment (6-mer frequency, TF over GST control) | 1.25 fold enrichment (6-mer frequency, TF over GST control) | 2.25 fold enrichment (6-mer frequency, TF over GST control) | 1.33 fold enrichment (6-mer frequency, TF over GST control)
TGTAAT | 1.12 fold enrichment (6-mer frequency, TF over GST control) | 1.17 fold enrichment (6-mer frequency, TF over GST control) | 1.39 fold enrichment (6-mer frequency, TF over GST control) | 1.27 fold enrichment (6-mer frequency, TF over GST control) | 1.23 fold enrichment (6-mer frequency, TF over GST control) | 1.21 fold enrichment (6-mer frequency, TF over GST control) | 1.26 fold enrichment (6-mer frequency, TF over GST control) | 1.26 fold enrichment (6-mer frequency, TF over GST control) | 1.79 fold enrichment (6-mer frequency, TF over GST control) | 1.17 fold enrichment (6-mer frequency, TF over GST control)
CTATGG | 1.15 fold enrichment (6-mer frequency, TF over GST control) | 1.23 fold enrichment (6-mer frequency, TF over GST control) | 1.17 fold enrichment (6-mer frequency, TF over GST control) | 1.14 fold enrichment (6-mer frequency, TF over GST control) | 1.15 fold enrichment (6-mer frequency, TF over GST control) | 1.24 fold enrichment (6-mer frequency, TF over GST control) | 1.28 fold enrichment (6-mer frequency, TF over GST control) | 1.25 fold enrichment (6-mer frequency, TF over GST control) | 1.11 fold enrichment (6-mer frequency, TF over GST control) | 1.18 fold enrichment (6-mer frequency, TF over GST control)
GATCTT | 1.14 fold enrichment (6-mer frequency, TF over GST control) | 1.21 fold enrichment (6-mer frequency, TF over GST control) | 1.62 fold enrichment (6-mer frequency, TF over GST control) | 1.42 fold enrichment (6-mer frequency, TF over GST control) | 1.26 fold enrichment (6-mer frequency, TF over GST control) | 1.23 fold enrichment (6-mer frequency, TF over GST control) | 1.18 fold enrichment (6-mer frequency, TF over GST control) | 1.43 fold enrichment (6-mer frequency, TF over GST control) | 1.71 fold enrichment (6-mer frequency, TF over GST control) | 1.25 fold enrichment (6-mer frequency, TF over GST control)
